Reference: the supplement of paper PMC10849652
The full data set covers some 7,900 targets. This sample favours those with a hit. About 0.6% of all pairs of compound and target were hits.

Assays:
Assay in all cases: log2 fold change, soluble protein after heating vs DMSO (PISA); higher = thermal stabilisation; K562 cells, 10 uM, 30 min; active = over 0.2 and 3.5 SD of the protein, either way, in both replicates (recomputed)
[1] = compound: C1=CC=C(C=C1)[C@H](COC2=CC3=C(C=C2)NC(=O)N3)NC(=O)C4=CC=CN(C4=O)CC5=CC(=C(C=C5)F)F
Procedure, shortened: (§1)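 K562 cells at 2×10^6 cells/mL were treated with 10 μM compound for 30 min. Aliquots were heated for 3 min across 48°C-58°C, pooled, and extracted in PBS with 0.5% NP-40 at 4°C; soluble protein was the supernatant after 21,000xg for 90 min. Soluble protein was quantified by TMTpro 16plex LC-MS/MS with channel sums equalised, and reported as log2 fold change in thermal stability against DMSO controls, with values from duplicates.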

[2] = compound: CC1=C(SC2=C1C(=N[C@H](C3=NN=C(N32)C)CC(=O)N)C4=CC=C(C=C4)Cl)C
Procedure, shortened: as §1

[3] = compound: CC1=C2C(=CC=C1)N=C(N(C2=O)C3=CC=CC=C3C)CN4C=NC5=C(N=CN=C54)N
Procedure, shortened: as §1

[4] = compound: Cc1sc2c(c1C)C(c1ccc(Cl)cc1)=N[C@@H](CC(=O)OC(C)(C)C)c1nnc(C)n1-2
Procedure, shortened: as §1

[5] = compound: c1ccc([C@@H]2C[C@H]2NC2CCNCC2)cc1
Procedure, shortened: as §1

Measured: log2 fold change

NA (UniProt B2RBV5)
inactive: [1] 0.002

NMT1 (UniProt P30419)
UniProt P30419, sequence (P30419 whole entry, looked up): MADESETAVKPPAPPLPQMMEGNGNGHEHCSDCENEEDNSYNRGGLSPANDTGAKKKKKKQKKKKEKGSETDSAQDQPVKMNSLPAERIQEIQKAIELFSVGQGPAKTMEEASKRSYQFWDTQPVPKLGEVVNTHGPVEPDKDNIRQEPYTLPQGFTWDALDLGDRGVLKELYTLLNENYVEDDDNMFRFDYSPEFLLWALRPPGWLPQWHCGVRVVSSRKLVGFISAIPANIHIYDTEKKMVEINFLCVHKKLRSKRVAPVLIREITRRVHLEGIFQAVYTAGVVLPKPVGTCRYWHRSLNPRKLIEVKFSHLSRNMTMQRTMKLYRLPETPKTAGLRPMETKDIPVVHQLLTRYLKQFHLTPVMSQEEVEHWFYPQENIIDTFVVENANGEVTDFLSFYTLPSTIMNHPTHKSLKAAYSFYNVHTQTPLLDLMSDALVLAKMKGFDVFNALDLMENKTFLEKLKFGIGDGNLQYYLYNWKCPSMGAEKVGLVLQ
inactive: [1] 0 | [2] 0.032 | [3] -0.001 | [4] 0.076 | [5] -0.018

NA isoform 3 (UniProt Q4G0T1)
inactive: [1] 0.161 | [2] -0.017 | [3] 0.026 | [4] 0.024 | [5] -0.126

NIPSNAP2 (UniProt C9J7B1)
inactive: [1] -0.069

NMU (UniProt P48645)
inactive: [1] -0.109 | [2] 0.008 | [3] -0.03 | [4] 0.066 | [5] -0.086

NMD3 (UniProt Q96D46)
UniProt Q96D46, sequence (Q96D46 whole entry, looked up): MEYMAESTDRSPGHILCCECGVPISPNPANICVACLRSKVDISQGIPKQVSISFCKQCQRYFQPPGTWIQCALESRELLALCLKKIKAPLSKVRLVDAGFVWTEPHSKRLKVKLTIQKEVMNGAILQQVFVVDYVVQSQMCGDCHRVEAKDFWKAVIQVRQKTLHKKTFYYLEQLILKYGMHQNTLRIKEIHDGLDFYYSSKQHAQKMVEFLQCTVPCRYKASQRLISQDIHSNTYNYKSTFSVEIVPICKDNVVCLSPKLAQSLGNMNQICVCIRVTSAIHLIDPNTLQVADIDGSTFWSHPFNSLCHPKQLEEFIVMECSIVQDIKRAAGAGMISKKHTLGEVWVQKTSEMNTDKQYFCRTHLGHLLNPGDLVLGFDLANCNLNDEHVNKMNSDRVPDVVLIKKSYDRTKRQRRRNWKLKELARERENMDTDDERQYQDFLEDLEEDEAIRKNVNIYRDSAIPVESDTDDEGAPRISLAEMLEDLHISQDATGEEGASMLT
inactive: [1] -0.046 | [2] 0.049 | [3] 0.01 | [4] -0.02 | [5] -0.11

OVCA2 (UniProt Q8WZ82)
inactive: [1] -0.152

MTFR1L (UniProt Q9H019)
inactive: [1] -0.036 | [2] -0.009 | [3] 0.066 | [4] 0.048 | [5] 0.028

MLST8 (UniProt Q9BVC4)
UniProt Q9BVC4, sequence (Q9BVC4 whole entry, looked up): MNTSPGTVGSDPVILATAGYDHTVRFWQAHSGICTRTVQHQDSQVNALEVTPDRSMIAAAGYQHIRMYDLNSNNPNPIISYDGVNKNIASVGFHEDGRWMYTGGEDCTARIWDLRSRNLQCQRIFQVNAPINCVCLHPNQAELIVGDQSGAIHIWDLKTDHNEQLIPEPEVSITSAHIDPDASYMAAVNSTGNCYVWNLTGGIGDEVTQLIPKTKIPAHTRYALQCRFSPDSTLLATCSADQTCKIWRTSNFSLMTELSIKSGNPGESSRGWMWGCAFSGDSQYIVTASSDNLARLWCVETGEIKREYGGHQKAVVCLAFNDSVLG
inactive: [1] -0.038 | [2] 0.062 | [3] 0.082 | [4] -0.05 | [5] -0.071

NEU1 (UniProt Q99519)
inactive: [1] -0.116 | [2] 0.004 | [3] 0.047 | [4] -0.043 | [5] -0.025

NA (UniProt J3KR12)
inactive: [1] -0.042

NOSIP (UniProt Q9Y314)
inactive: [1] 0.056 | [2] 0.043 | [3] 0.179 | [4] -0.043 | [5] 0.016

NMT2 (UniProt O60551)
UniProt O60551, sequence (O60551 whole entry, looked up): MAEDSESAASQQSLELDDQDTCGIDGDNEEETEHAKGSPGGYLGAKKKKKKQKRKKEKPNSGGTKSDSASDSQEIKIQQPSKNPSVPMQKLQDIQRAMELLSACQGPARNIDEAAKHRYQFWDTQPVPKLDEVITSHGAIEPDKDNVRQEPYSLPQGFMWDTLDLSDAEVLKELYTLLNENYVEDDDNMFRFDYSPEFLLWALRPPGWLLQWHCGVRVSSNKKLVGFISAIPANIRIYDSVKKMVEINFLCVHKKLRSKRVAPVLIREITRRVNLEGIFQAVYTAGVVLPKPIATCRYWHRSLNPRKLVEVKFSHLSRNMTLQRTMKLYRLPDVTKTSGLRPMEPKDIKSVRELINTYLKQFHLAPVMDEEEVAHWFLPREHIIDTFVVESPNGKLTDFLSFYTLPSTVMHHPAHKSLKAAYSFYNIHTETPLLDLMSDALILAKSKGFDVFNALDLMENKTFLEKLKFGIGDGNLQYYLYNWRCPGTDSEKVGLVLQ
inactive: [1] -0.045 | [2] 0.053 | [3] 0.092 | [4] 0.026 | [5] -0.107

NDUFA4 (UniProt O00483)
UniProt O00483, sequence (O00483 whole entry, looked up): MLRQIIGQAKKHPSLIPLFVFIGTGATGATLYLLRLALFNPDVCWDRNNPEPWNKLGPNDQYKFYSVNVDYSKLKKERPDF
inactive: [1] 0 | [2] 0.005 | [3] 0.014 | [4] -0.031 | [5] 0.046

NSDHL (UniProt Q15738)
inactive: [1] 0.029 | [2] 0.047 | [3] 0.019 | [4] 0 | [5] -0.034

NOP2 isoform 4 (UniProt P46087)
UniProt P46087, sequence (P46087 whole entry, looked up): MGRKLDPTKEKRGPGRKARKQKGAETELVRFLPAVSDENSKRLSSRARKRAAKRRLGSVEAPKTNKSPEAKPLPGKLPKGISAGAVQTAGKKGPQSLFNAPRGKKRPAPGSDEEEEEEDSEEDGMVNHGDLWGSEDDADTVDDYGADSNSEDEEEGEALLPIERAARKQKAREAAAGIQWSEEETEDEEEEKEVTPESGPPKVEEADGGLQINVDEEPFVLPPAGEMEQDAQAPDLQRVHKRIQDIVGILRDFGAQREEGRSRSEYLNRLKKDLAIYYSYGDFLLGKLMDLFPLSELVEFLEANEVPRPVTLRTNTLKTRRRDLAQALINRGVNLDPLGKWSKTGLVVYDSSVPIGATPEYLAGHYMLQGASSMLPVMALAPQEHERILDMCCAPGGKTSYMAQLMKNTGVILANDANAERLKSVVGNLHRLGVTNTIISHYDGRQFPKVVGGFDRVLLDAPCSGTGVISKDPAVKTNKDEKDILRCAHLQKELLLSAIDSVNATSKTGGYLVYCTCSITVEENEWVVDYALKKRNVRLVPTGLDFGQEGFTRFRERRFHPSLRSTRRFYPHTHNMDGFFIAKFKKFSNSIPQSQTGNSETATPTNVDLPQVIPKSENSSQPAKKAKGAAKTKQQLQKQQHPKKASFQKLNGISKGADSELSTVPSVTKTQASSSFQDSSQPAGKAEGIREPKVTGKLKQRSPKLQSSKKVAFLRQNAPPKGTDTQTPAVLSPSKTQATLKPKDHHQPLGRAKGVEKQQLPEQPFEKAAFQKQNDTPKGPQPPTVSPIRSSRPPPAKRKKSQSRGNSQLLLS
inactive: [1] 0.184 | [2] -0.494 | [3] -0.694 | [4] 0.409 | [5] -0.009

NSUN2 (UniProt Q08J23)
inactive: [1] -0.019 | [2] 0.023 | [3] 0.003 | [4] 0 | [5] 0.003

MRPL34 (UniProt Q9BQ48)
inactive: [1] 0 | [2] -0.154 | [3] -0.073 | [4] 0.058 | [5] -0.051

NGLY1 (UniProt Q96IV0)
inactive: [1] -0.084 | [2] 0.01 | [3] 0.114 | [4] 0.014 | [5] -0.046

P4HA2 (UniProt O15460)
UniProt O15460, sequence (O15460 whole entry, looked up): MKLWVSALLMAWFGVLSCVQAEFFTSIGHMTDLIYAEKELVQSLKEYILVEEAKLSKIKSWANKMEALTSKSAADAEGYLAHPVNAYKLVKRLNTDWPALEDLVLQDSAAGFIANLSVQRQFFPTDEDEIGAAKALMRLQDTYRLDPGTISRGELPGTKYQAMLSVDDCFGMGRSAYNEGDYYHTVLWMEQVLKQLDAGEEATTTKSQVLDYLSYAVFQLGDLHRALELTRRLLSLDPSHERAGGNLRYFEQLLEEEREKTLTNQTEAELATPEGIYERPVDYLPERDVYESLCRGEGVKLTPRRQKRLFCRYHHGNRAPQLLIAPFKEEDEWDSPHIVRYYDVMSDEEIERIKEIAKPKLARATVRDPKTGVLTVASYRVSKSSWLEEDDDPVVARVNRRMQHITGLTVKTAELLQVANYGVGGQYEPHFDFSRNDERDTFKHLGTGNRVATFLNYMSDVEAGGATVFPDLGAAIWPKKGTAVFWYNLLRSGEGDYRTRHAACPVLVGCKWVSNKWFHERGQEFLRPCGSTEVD
inactive: [1] 0.006 | [2] -0.033 | [3] -0.014 | [4] -0.007 | [5] -0.043

OTUD6B (UniProt Q8N6M0)
inactive: [1] -0.051 | [2] 0.022 | [3] 0.11 | [4] 0.03 | [5] -0.153

MRPL50 (UniProt Q8N5N7)
inactive: [1] 0.11 | [2] 0.01 | [3] -0.079 | [4] -0.022 | [5] -0.05

MINK1 (UniProt Q8N4C8)
UniProt Q8N4C8, sequence (Q8N4C8 whole entry, looked up): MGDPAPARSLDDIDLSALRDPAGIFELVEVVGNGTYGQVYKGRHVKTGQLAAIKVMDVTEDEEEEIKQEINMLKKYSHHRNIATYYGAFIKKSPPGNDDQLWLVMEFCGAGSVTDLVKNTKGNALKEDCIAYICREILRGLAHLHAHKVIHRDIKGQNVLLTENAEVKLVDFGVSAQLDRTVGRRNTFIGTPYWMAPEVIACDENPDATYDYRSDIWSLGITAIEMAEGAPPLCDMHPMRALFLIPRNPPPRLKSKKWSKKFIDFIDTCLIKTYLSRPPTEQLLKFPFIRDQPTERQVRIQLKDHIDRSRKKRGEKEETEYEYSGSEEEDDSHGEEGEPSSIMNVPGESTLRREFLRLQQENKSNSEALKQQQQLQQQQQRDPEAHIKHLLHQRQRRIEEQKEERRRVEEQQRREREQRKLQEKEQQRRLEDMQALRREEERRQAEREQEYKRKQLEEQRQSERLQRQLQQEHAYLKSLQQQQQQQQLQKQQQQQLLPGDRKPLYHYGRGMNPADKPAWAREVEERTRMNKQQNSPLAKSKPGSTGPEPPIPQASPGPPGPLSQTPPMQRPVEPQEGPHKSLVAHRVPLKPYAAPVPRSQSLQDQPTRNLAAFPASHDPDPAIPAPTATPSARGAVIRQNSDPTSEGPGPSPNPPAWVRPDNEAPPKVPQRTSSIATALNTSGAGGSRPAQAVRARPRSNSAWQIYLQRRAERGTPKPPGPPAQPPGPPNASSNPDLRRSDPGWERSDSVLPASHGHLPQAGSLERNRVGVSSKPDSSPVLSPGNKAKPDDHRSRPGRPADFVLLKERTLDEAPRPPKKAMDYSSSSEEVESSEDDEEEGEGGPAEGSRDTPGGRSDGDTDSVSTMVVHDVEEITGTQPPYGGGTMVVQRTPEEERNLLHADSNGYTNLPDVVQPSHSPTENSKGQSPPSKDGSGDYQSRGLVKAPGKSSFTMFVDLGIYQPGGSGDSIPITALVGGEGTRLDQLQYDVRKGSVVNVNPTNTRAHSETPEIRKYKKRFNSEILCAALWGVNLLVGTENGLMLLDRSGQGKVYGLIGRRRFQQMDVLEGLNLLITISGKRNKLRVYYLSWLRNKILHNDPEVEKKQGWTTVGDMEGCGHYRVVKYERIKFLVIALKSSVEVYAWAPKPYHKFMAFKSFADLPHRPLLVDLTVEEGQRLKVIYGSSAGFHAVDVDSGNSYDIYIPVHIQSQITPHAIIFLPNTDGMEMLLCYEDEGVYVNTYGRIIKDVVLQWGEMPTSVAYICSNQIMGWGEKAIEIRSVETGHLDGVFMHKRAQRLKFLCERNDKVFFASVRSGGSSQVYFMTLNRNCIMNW
inactive: [1] -0.036 | [2] 0.024 | [3] -0.01 | [4] 0.037 | [5] 0.005

NDUFS4 (UniProt O43181)
UniProt O43181, sequence (O43181 whole entry, looked up): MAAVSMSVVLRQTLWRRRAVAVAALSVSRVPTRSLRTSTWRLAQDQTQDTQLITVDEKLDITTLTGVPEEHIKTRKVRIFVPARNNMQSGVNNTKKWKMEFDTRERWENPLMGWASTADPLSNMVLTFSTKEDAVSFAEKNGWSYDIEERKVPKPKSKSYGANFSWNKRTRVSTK
inactive: [1] 0.078 | [2] -0.04 | [3] -0.096 | [4] 0.093 | [5] 0.086

NKTR (UniProt P30414)
inactive: [1] 0.014

MRPS16 (UniProt Q9Y3D3)
inactive: [1] -0.006 | [2] -0.033 | [3] -0.009 | [4] 0.014 | [5] -0.074

NCAPD2 (UniProt Q15021)
inactive: [1] -0.078 | [2] 0.04 | [3] 0.044 | [4] 0.016 | [5] 0.007

NME2P1 (UniProt O60361)
UniProt O60361, sequence (O60361 whole entry, looked up): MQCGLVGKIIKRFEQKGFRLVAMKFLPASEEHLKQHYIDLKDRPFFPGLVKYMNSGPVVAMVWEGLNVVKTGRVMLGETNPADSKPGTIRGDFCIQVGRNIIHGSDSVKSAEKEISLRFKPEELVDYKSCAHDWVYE
inactive: [1] -0.171 | [2] 0.079 | [3] 0.063 | [4] 0.082 | [5] -0.004
